# Assay results: a collection of fitness landscapes (doi:10.1126/science.1257360)
# In all, about 140,000 sequences were measured (“enrichment ratio after two sorts for PhoP signalling”: median about 0, highest 2% from about 11 on). Shown is part of a subset that was picked to be rich in the highest values.
# B1: PhoQ; a variant is named by its letters at X, in order, P23837 (parent)
# chain: MKKLLRLFFPLSLRVRFLLATAAVVLVLSLAYGMVALIGYSVSFDKTTFRLLRGESNLFYTLAKWENNKLHVELPENIDKQSPTMTLIYDENGQLLWAQRDVPWLMKMIQPDWLKSNGFHEIEADVNDTSLLLSGDHSIQQQLQEVREDDDDAEMTHSVAVNVYPATSRMPKLTIVVVDTIPVELKSSYMVWSWFIYVLSANLLLVIPLLWVAAWWSLRPIEALAKEVRELEEHNRELLNPATTRELTSLVRNLNRLLKSERERYDKYRTTLTDLTHSLKTPLXXLQXXLRSLRSEKMSVSDAEPVMLEQISRISQQIGYYLHRASMRGGTLLSRELHPVAPLLDNLTSALNKVYQRKGVNISLDISPEISFVGEQNDFVEVMGNVLDNACKYCLEFVEISARQTDEHLYIVVEDDGPGIPLSKREVIFDRGQRVDTLRPGQGVGLAVAREITEQYEGKIVAGESMLGGARMEVIFGRQHSAPKDE
# Variants of: B1
# Assay: enrichment ratio after two sorts for PhoP signalling (ratio (wild type AVST 3.29)); higher = more functional
# Settings: with PhoP (E. coli)
row,Variant,enrichment ratio
1,IYAV,≤ 0.25
2,IMHI,≤ 0.25
3,VVLM,3.83
4,DISV,≤ 0.25
5,ASKR,≤ 0.25
6,NKAS,≤ 0.25
7,ETLP,≤ 0.25
8,QAKK,≤ 0.25
9,YNYA,≤ 0.25
10,WNDE,≤ 0.25
11,QGMI,19.9
12,QAYI,8.06
13,QGMW,≤ 0.25
14,KAYV,≤ 0.25
15,QAYV,12.6
16,FFMI,≤ 0.25
17,WHSE,≤ 0.25
18,PFWH,≤ 0.25
19,WKDV,≤ 0.25
20,GTCI,11.7
21,GNLA,7.72
22,GNYI,≤ 0.25
23,GNNT,≤ 0.25
24,GTCK,≤ 0.25
25,GNCI,14.4
26,GNLT,16.5

row,Variant,enrichment ratio
1,GNHF,≤ 0.25
2,GTCA,≤ 0.25
3,DCAI,≤ 0.25
4,WVLT,≤ 0.25
5,WFHM,≤ 0.25
6,TILT,2.41
7,RNAL,≤ 0.25
8,MLVQ,≤ 0.25
9,VEVV,2.45
10,YEIT,≤ 0.25
11,KFTH,≤ 0.25
12,SGFH,≤ 0.25
13,SGCC,14.2
14,FGCC,13.2
15,FGCH,≤ 0.25
16,HGCC,≤ 0.25
17,NGCC,≤ 0.25
18,GGCC,1.09
19,SGCH,8.61
20,AGCC,16.1
21,AICC,5.26
22,QGCC,≤ 0.25
23,TGCC,21.5
24,EIKT,≤ 0.25
25,ELGV,≤ 0.25
26,GQWY,≤ 0.25

row,Variant,enrichment ratio
1,AMER,≤ 0.25
2,SFYL,≤ 0.25
3,SREH,≤ 0.25
4,GSFE,≤ 0.25
5,CYLP,≤ 0.25
6,FDCC,≤ 0.25
7,TDCC,12.6
8,LTCC,≤ 0.25
9,FVLE,≤ 0.25
10,KTTE,≤ 0.25
11,PKGP,4.39
12,KYLF,≤ 0.25
13,AKLF,7.81
14,GCLF,13.2
15,QCLF,≤ 0.25
16,STLF,14.6
17,HKLF,≤ 0.25
18,TKLF,18
19,FQLF,6.28
20,AQLF,15.8
21,SPLF,≤ 0.25
22,KCLF,≤ 0.25
23,ADLF,≤ 0.25
24,LCCL,≤ 0.25
25,GKCT,≤ 0.25
26,RRGY,≤ 0.25

row,Variant,enrichment ratio
1,FMSK,≤ 0.25
2,YTLF,6.76
3,SRLF,≤ 0.25
4,TTLF,4.92
5,ATLF,13.9
6,SELF,13.1
7,SLLF,0.885
8,EQLF,≤ 0.25
9,DPLF,≤ 0.25
10,GYLF,≤ 0.25
11,GTLF,11.4
12,SQLF,12.6
13,AILF,2.9
14,YMKT,≤ 0.25
15,QAAW,≤ 0.25
16,WQED,≤ 0.25
17,NQDM,≤ 0.25
18,IYQN,≤ 0.25
19,DQIN,≤ 0.25
20,HPPT,≤ 0.25
21,DIGD,≤ 0.25
22,SQMK,≤ 0.25
23,KYSK,≤ 0.25
24,SISK,12.1
25,NQMS,≤ 0.25
26,EQMS,≤ 0.25

row,Variant,enrichment ratio
1,KYTR,≤ 0.25
2,SQMS,17.9
3,SIGR,1.85
4,SITR,11.4
5,SIMK,28.9
6,STMK,9.3
7,SISR,6.33
8,DTPY,≤ 0.25
9,IRAT,≤ 0.25
10,KYIW,≤ 0.25
11,VAVA,≤ 0.25
12,AHMQ,≤ 0.25
13,IGMY,≤ 0.25
14,KQNT,≤ 0.25
15,QIGW,≤ 0.25
16,SILA,16.9
17,SITS,11.6
18,SIGD,7.24
19,SQTA,0.808
20,SIFA,≤ 0.25
21,SITA,20
22,SQTI,13.3
23,SIDW,≤ 0.25
24,SFTI,≤ 0.25
25,KYTS,≤ 0.25
26,KYLA,≤ 0.25

row,Variant,enrichment ratio
1,KYTA,≤ 0.25
2,AKHI,≤ 0.25
3,WPAY,≤ 0.25
4,GVTN,≤ 0.25
5,NYMC,≤ 0.25
6,ICGD,≤ 0.25
7,LGEW,≤ 0.25
8,SQAN,6.83
9,EDDL,≤ 0.25
10,KYMS,≤ 0.25
11,KSTS,≤ 0.25
12,SSLY,8.15
13,SISA,11.9
14,FQTS,≤ 0.25
15,SIMS,12.1
16,SQTS,11.8
17,SIYI,≤ 0.25
18,KYSA,≤ 0.25
19,SIKQ,≤ 0.25
20,SSWI,2.38
21,SSTI,13.8
22,DYKN,≤ 0.25
23,KNRG,≤ 0.25
